# Source: the supplement of paper PMC4022240
# ± gives the standard deviation.
# T1: HaloTag-ATRX ADD domain (163-292)
# T1 chain: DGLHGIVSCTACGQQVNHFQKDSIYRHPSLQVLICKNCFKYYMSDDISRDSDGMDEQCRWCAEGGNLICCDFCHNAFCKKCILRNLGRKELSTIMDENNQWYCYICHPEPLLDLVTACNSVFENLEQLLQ
# What was measured:
# Test in all cases: peptide microarray binding signal (635 nm), min-max normalized on array (fraction of array maximum); higher = stronger binding
# [1] = biological target: T1, HaloTag-ATRX ADD domain (163-292)
# Description: (§1)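 Histone 13-mer peptides were synthesized as cellulose conjugates with a C-terminal 20-atom PEG linker and printed in triplicate on nitrocellulose. The sequence given is the unmodified backbone; PTMs (Kme1/2/3, Kac, Sph/Tph, Rme/Rme2a/Rme2s, Rcit) are listed in the label and the 'peptide modifications' condition. Slides were probed at 4 °C for 1 h with biotin-labelled (HQ)5-HaloTag reader fusions (ATRX-ADD, ING2-PHD) then streptavidin-Alexa647, or with rabbit histone antibodies then anti-rabbit Alexa647. The mean 635 nm signal of the triplicate spots was scaled 0-1 between the lowest and highest values on each array.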
# [2] = biological target: HaloTag-ING2 PHD (mouse Ing2 200-280)
# Description: as §1
# [3] = biological target: anti-H3K4me3 antibody ab8580
# Description: as §1
# [4] = biological target: anti-H3K9me3 antibody ab8898
# Description: as §1
# [5] = peptide region: H3 1-13, peptide modifications: H3T3ph H3K9ac, binder concentration: 1:2,000 dilution
# [6] = peptide region: H3 1-13, peptide modifications: H3T3ph H3K9ac, binder concentration: 1:10,000 dilution
# [7] = peptide region: H3 5-17, peptide modifications: H3K9ac H3K14ac, binder concentration: 1:2,000 dilution
# [8] = peptide region: H3 5-17, peptide modifications: H3K9ac H3K14ac, binder concentration: 1:10,000 dilution
# [9] = peptide region: H3 5-17, binder concentration: 1:2,000 dilution
# [10] = peptide region: H3 5-17, binder concentration: 1:10,000 dilution
# [11] = peptide region: H3 1-13, peptide modifications: H3T3ph, binder concentration: 1:2,000 dilution
# [12] = peptide region: H3 1-13, peptide modifications: H3T3ph, binder concentration: 1:10,000 dilution
# [13] = peptide region: H3 1-13, peptide modifications: H3T6ph H3R8cit, binder concentration: 1:2,000 dilution
# [14] = peptide region: H3 1-13, peptide modifications: H3T6ph H3R8cit, binder concentration: 1:10,000 dilution
# [15] = peptide region: H3 1-13, peptide modifications: H3T6ph H3K9ac, binder concentration: 1:2,000 dilution
# [16] = peptide region: H3 1-13, peptide modifications: H3T6ph H3K9ac, binder concentration: 1:10,000 dilution
# [17] = peptide region: H3 5-17, peptide modifications: H3K9ac H3K14me2, binder concentration: 1:2,000 dilution
# [18] = peptide region: H3 5-17, peptide modifications: H3K9ac H3K14me2, binder concentration: 1:10,000 dilution
# [19] = peptide region: H3 1-13, peptide modifications: H3T6ph H3R8me1, binder concentration: 1:2,000 dilution
# [20] = peptide region: H3 1-13, peptide modifications: H3T6ph H3R8me1, binder concentration: 1:10,000 dilution
# [21] = peptide region: H3 1-13, peptide modifications: H3T6ph H3K9me3, binder concentration: 1:2,000 dilution
# [22] = peptide region: H3 1-13, peptide modifications: H3T6ph H3K9me3, binder concentration: 1:10,000 dilution
# [23] = peptide region: H3 5-17, peptide modifications: H3K9ac H3K14me1, binder concentration: 1:2,000 dilution
# [24] = peptide region: H3 5-17, peptide modifications: H3K9ac H3K14me1, binder concentration: 1:10,000 dilution
binder,measurement,setting,value
ARTKQTARKSTGG [H3 1-13 A R Tph K Q T A R Kac S T G G],peptide microarray binding signal,"[1]; peptide region: H3 1-13, peptide modifications: H3T3ph H3K9ac, binder concentration: 50 nM",0.00881 ± 0.00025
same,peptide microarray binding signal,"[1]; peptide region: H3 1-13, peptide modifications: H3T3ph H3K9ac, binder concentration: 500 nM",0.0147 ± 0.00088
same,peptide microarray binding signal,"[2]; peptide region: H3 1-13, peptide modifications: H3T3ph H3K9ac, binder concentration: 10 nM",0.0255 ± 0.0014
same,peptide microarray binding signal,"[2]; peptide region: H3 1-13, peptide modifications: H3T3ph H3K9ac, binder concentration: 100 nM",0.04 ± 0.0064
same,peptide microarray binding signal,[3]; [5],0.0124 ± 0.0018
same,peptide microarray binding signal,[3]; [6],0.00867 ± 0.00052
same,peptide microarray binding signal,[4]; [5],0.00523 ± 0.00022
same,peptide microarray binding signal,[4]; [6],0.00363 ± 0.00025
QTARKSTGGKAPR [H3 5-17 Q T A R Kac S T G G Kac A P R],peptide microarray binding signal,"[1]; peptide region: H3 5-17, peptide modifications: H3K9ac H3K14ac, binder concentration: 50 nM",0.0318 ± 0.0049
same,peptide microarray binding signal,"[1]; peptide region: H3 5-17, peptide modifications: H3K9ac H3K14ac, binder concentration: 500 nM",0.0984 ± 0.027
same,peptide microarray binding signal,"[2]; peptide region: H3 5-17, peptide modifications: H3K9ac H3K14ac, binder concentration: 10 nM",0.0862 ± 0.034
same,peptide microarray binding signal,"[2]; peptide region: H3 5-17, peptide modifications: H3K9ac H3K14ac, binder concentration: 100 nM",0.048 ± 0.023
same,peptide microarray binding signal,[3]; [7],0.0141 ± 0.0045
same,peptide microarray binding signal,[3]; [8],0.0234 ± 0.0064
same,peptide microarray binding signal,[4]; [7],0.03 ± 0.0085
same,peptide microarray binding signal,[4]; [8],0.0332 ± 0.014
QTARKSTGGKAPR [H3 5-17 Q T A R K S T G G K A P R],peptide microarray binding signal,"[1]; peptide region: H3 5-17, binder concentration: 50 nM",0.00796 ± 0.00026
same,peptide microarray binding signal,"[1]; peptide region: H3 5-17, binder concentration: 500 nM",0.00462 ± 0.00035
same,peptide microarray binding signal,"[2]; peptide region: H3 5-17, binder concentration: 10 nM",0.00376 ± 7.2e-05
same,peptide microarray binding signal,"[2]; peptide region: H3 5-17, binder concentration: 100 nM",0.00489 ± 0.00045
same,peptide microarray binding signal,[3]; [9],0.000982 ± 8.5e-05
same,peptide microarray binding signal,[3]; [10],0.00143 ± 0.00013
same,peptide microarray binding signal,[4]; [9],0.00242 ± 0.0011
same,peptide microarray binding signal,[4]; [10],0.00265 ± 0.00021
ARTKQTARKSTGG [H3 1-13 A R Tph K Q T A R K S T G G],peptide microarray binding signal,"[1]; peptide region: H3 1-13, peptide modifications: H3T3ph, binder concentration: 50 nM",0.01044 ± 0.0001
same,peptide microarray binding signal,"[1]; peptide region: H3 1-13, peptide modifications: H3T3ph, binder concentration: 500 nM",0.0136 ± 0.0015
same,peptide microarray binding signal,"[2]; peptide region: H3 1-13, peptide modifications: H3T3ph, binder concentration: 10 nM",0.0146 ± 0.00026
same,peptide microarray binding signal,"[2]; peptide region: H3 1-13, peptide modifications: H3T3ph, binder concentration: 100 nM",0.0137 ± 0.0036
same,peptide microarray binding signal,[3]; [11],0.00119 ± 5e-05
same,peptide microarray binding signal,[3]; [12],0.002568 ± 2.3e-05
same,peptide microarray binding signal,[4]; [11],0.00137 ± 6.5e-05
same,peptide microarray binding signal,[4]; [12],0.002998 ± 2.6e-05
ARTKQTARKSTGG [H3 1-13 A R T K Q Tph A Rcit K S T G G],peptide microarray binding signal,"[1]; peptide region: H3 1-13, peptide modifications: H3T6ph H3R8cit, binder concentration: 50 nM",0.00461 ± 9.2e-05
same,peptide microarray binding signal,"[1]; peptide region: H3 1-13, peptide modifications: H3T6ph H3R8cit, binder concentration: 500 nM",0.00667 ± 0.00019
same,peptide microarray binding signal,"[2]; peptide region: H3 1-13, peptide modifications: H3T6ph H3R8cit, binder concentration: 10 nM",0.004536 ± 4e-05
same,peptide microarray binding signal,"[2]; peptide region: H3 1-13, peptide modifications: H3T6ph H3R8cit, binder concentration: 100 nM",0.00652 ± 0.00029
same,peptide microarray binding signal,[3]; [13],0.000396
same,peptide microarray binding signal,[3]; [14],0.000114 ± 1.3e-06
same,peptide microarray binding signal,[4]; [13],0.000332 ± 8.8e-06
same,peptide microarray binding signal,[4]; [14],0.000807 ± 2.5e-05
ARTKQTARKSTGG [H3 1-13 A R T K Q Tph A R Kac S T G G],peptide microarray binding signal,"[1]; peptide region: H3 1-13, peptide modifications: H3T6ph H3K9ac, binder concentration: 50 nM",0.00724 ± 0.00023
same,peptide microarray binding signal,"[1]; peptide region: H3 1-13, peptide modifications: H3T6ph H3K9ac, binder concentration: 500 nM",0.0156 ± 0.0012
same,peptide microarray binding signal,"[2]; peptide region: H3 1-13, peptide modifications: H3T6ph H3K9ac, binder concentration: 10 nM",0.0307 ± 0.002
same,peptide microarray binding signal,"[2]; peptide region: H3 1-13, peptide modifications: H3T6ph H3K9ac, binder concentration: 100 nM",0.0441 ± 0.0085
same,peptide microarray binding signal,[3]; [15],0.00995 ± 0.00061
same,peptide microarray binding signal,[3]; [16],0.00622 ± 0.00014
same,peptide microarray binding signal,[4]; [15],0.00527 ± 0.00089
same,peptide microarray binding signal,[4]; [16],0.00294 ± 0.00011
QTARKSTGGKAPR [H3 5-17 Q T A R Kac S T G G Kme2 A P R],peptide microarray binding signal,"[1]; peptide region: H3 5-17, peptide modifications: H3K9ac H3K14me2, binder concentration: 50 nM",0.00746 ± 0.00033
same,peptide microarray binding signal,"[1]; peptide region: H3 5-17, peptide modifications: H3K9ac H3K14me2, binder concentration: 500 nM",0.0201 ± 0.0018
same,peptide microarray binding signal,"[2]; peptide region: H3 5-17, peptide modifications: H3K9ac H3K14me2, binder concentration: 10 nM",0.0147 ± 0.0015
same,peptide microarray binding signal,"[2]; peptide region: H3 5-17, peptide modifications: H3K9ac H3K14me2, binder concentration: 100 nM",0.0485 ± 0.015
same,peptide microarray binding signal,[3]; [17],0.0108 ± 0.00077
same,peptide microarray binding signal,[3]; [18],0.00468 ± 0.00039
same,peptide microarray binding signal,[4]; [17],0.0189 ± 0.00074
same,peptide microarray binding signal,[4]; [18],0.406 ± 0.064
ARTKQTARKSTGG [H3 1-13 A R T K Q Tph A Rme K S T G G],peptide microarray binding signal,"[1]; peptide region: H3 1-13, peptide modifications: H3T6ph H3R8me1, binder concentration: 50 nM",0.00476 ± 9.2e-05
same,peptide microarray binding signal,"[1]; peptide region: H3 1-13, peptide modifications: H3T6ph H3R8me1, binder concentration: 500 nM",0.022 ± 0.0012
same,peptide microarray binding signal,"[2]; peptide region: H3 1-13, peptide modifications: H3T6ph H3R8me1, binder concentration: 10 nM",0.00507 ± 0.0011
same,peptide microarray binding signal,"[2]; peptide region: H3 1-13, peptide modifications: H3T6ph H3R8me1, binder concentration: 100 nM",0.0331 ± 0.012
same,peptide microarray binding signal,[3]; [19],0.00111 ± 7.2e-05
same,peptide microarray binding signal,[3]; [20],0.00148 ± 0.0001
same,peptide microarray binding signal,[4]; [19],0.00234 ± 0.00042
same,peptide microarray binding signal,[4]; [20],0.00213 ± 7.1e-05
ARTKQTARKSTGG [H3 1-13 A R T K Q Tph A R Kme3 S T G G],peptide microarray binding signal,"[1]; peptide region: H3 1-13, peptide modifications: H3T6ph H3K9me3, binder concentration: 50 nM",0.007335 ± 6.2e-05
same,peptide microarray binding signal,"[1]; peptide region: H3 1-13, peptide modifications: H3T6ph H3K9me3, binder concentration: 500 nM",0.01343 ± 9.1e-05
same,peptide microarray binding signal,"[2]; peptide region: H3 1-13, peptide modifications: H3T6ph H3K9me3, binder concentration: 10 nM",0.0229 ± 0.0005
same,peptide microarray binding signal,"[2]; peptide region: H3 1-13, peptide modifications: H3T6ph H3K9me3, binder concentration: 100 nM",0.0339 ± 0.003
same,peptide microarray binding signal,[3]; [21],0.0494 ± 0.0093
same,peptide microarray binding signal,[3]; [22],0.0422 ± 0.0078
same,peptide microarray binding signal,[4]; [21],0.269 ± 0.024
same,peptide microarray binding signal,[4]; [22],0.17 ± 0.021
QTARKSTGGKAPR [H3 5-17 Q T A R Kac S T G G Kme A P R],peptide microarray binding signal,"[1]; peptide region: H3 5-17, peptide modifications: H3K9ac H3K14me1, binder concentration: 50 nM",0.00746 ± 0.00018
same,peptide microarray binding signal,"[1]; peptide region: H3 5-17, peptide modifications: H3K9ac H3K14me1, binder concentration: 500 nM",0.024 ± 0.0017
same,peptide microarray binding signal,"[2]; peptide region: H3 5-17, peptide modifications: H3K9ac H3K14me1, binder concentration: 10 nM",0.023 ± 0.0062
same,peptide microarray binding signal,"[2]; peptide region: H3 5-17, peptide modifications: H3K9ac H3K14me1, binder concentration: 100 nM",0.0497 ± 0.004
same,peptide microarray binding signal,[3]; [23],0.00345 ± 0.00048
same,peptide microarray binding signal,[3]; [24],0.00205 ± 3.8e-05
same,peptide microarray binding signal,[4]; [23],0.0192 ± 0.002
same,peptide microarray binding signal,[4]; [24],0.00882 ± 0.00058
